According to PubChem BioAssay (NCATS):
Inconclusive results are not listed. The source made the active and inactive calls. The call rests on the fitted dose curve; in most records, active means well fitted inhibition curve with a large enough effect in the main read-out, with a control signal flat (not every such curve was filed as active); inconclusive means small, poorly fitted or top-dose-only effect, or effect the other way, or a change in a side signal; inactive means no such curve, though single readings can be large or run the other way.

Test: Nrf2 qHTS screen for inhibitors: Validation (AID 493153);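 on activity change, negative = inhibition: A549 cells with ARE-driven firefly luciferase reporter reporting Nrf2 activity; % of control where 0% means no effect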
Details: A549 ARE-Fluc reporter, 18-24 h; Potency: luciferase luminescence; viability change: measured here: cytotoxicity max response; luciferase luminescence, at 46.1 µM (top of the series); activity change, negative = inhibition: at the top concentration
Excerpt: NIH Molecular Libraries Probe Production Network [MLPCN] NIH Chemical Genomics Center [NCGC] MLPCN Grant: R03-MH092170-01 Assay Provider: Shyam Biswal, Johns Hopkins University Assay Overview: Nrf2 is a transcription factor that maintains cellular redox homoestasis and protects cells from xenobiotics. Nrf2 binds to the antioxidant response element (ARE) to induce gene expression of a broad spectrum of genes that encode for antioxidants. […] Finding a small molecule that act as an inhibitor of Nrf2 function would represent a novel therapeutic target that could lead to improvement in survival of patients undergoing chemo- and/or radio- therapy. 1. Shibata, T., et al., Genetic Alteration of Keap1 Confers Constitutive Nrf2 Activation and Resistance to Chemotherapy in Gallbladder Cancer. Gastroenterology, 2008. 2. Sjoblom, T., et al., The consensus coding sequences of human breast and colorectal cancers. Science, 2006. 314(5797): p. 268-74.
Assay Protocol Summary: A concentration-response assay was performed with A549 ARE_Fluc cells which are suspended in 5% FBS OPTI-MEM. Five uL were dispensed into 1536-well white TC-treated plate using the Kalypsys dispenser to achieve a density of 5000 cells/well in all columns except column 1. The plate is incubated at 37deg C at 5% CO2 for 2 hours before 23 nL of compounds are added with the Kalypsys pin tool equipped with a 1,536-pin array containing 10-nL slotted pins (FP1S10, 0.457-mm diameter, 50.8 mm long; V&P Scientific). The control compounds Budesonide and Staurosporine are both added at a concentration of 2mM and Budesonide is also added as a 1:10 titration, starting at 200uM, to achieve dose-response. After an 18-24 hour incubation at 37deg C at 5% CO2, 5ul of medium is added to column 1. Afterwards 1ul of 5x of CellTiter-Fluor (Promega) is added to every well. The plate is then incubated at 37deg C at 5% CO2 for 30 minutes before they are read on the ViewLux (Perkin Elmer) for a fluorescent read Ex=405(10)/Em=525(10) for a 3 second exposure, 2x binning, and high gain. Then 3 uL of 3x BugLite is dispensed into all wells and the plate is incubated at ambient room temperature for 15 minutes. Afterwards another ViewLux read is performed using the clear filter to get a luminescent read with the settings of 40 second exposure, 2x binning, and high gain. Cytotoxicity is assessed through the first fluorescent read and then biochemical activity against Nrf2 is measured in the luminescent read.
Potency means the concentration at half of the fitted maximal effect.

SMILES | activity change, negative = inhibition | viability change | Potency
C[N+]1(C)CCN(c2ccccc2)CC1 | 0% (inactive) | -2.09% | 
C[C@H](Cc1ccc2c(c1)OC(C(=O)O)(C(=O)O)O2)NC[C@H](O)c1cccc(Cl)c1 | 2.73% (inactive) | 0.983% | 
C[N+]1(C)C2CCC1CC(OC(=O)c1c[nH]c3ccccc13)C2 (stereo not given) | -8.37% (inactive) | 2.15% | 
C=CCN1CCC23c4c5ccc(O)c4O[C@H]2C(=O)CC[C@@]3(O)C1C5 (stereo not given in full) | -13.2% (inactive) | 2.4% | 
Clc1ccc(N2CC3CCC(C2)N3)nn1 | 1.28% (inactive) | 4.91% | 
CCCN1CCc2cc(O)cc3c2[C@H]1Cc1ccc(O)c(O)c1-3 | 2.51% (inactive) | -6.67% | 
C[C@H](N)Cc1cccc(C(F)(F)F)c1 | 1.22% (inactive) | -8.9% | 
C=CCN1C[C@@H](C)N([C@H](c2ccc(C(=O)N(CC)CC)cc2)c2cccc(OC)c2)C[C@@H]1C | -8.34% (inactive) | 4.14% | 
C=CCN1CCc2cccc3c2[C@H]1Cc1ccc(O)c(O)c1-3 | -6.97% (inactive) | 1.3% | 
NCC(CP(=O)(O)O)c1ccc(Cl)cc1 (stereo not given) | -2.14% (inactive) | 3.89% | 
CCCN(CCC)[C@H]1CCc2c(F)ccc(O)c2C1 | -4.21% (inactive) | -8.48% | 
NCCc1ccc(S(=O)(=O)F)cc1 | -5.35% (inactive) | -2.23% | 
CCCn1c(=O)c2[nH]c(C3CCCC3)nc2n(CCCOC(=O)c2ccc(S(=O)(=O)F)cc2)c1=O | 0.969% (inactive) | -2.37% | 
C[C@@H]1O[C@H](C[N+](C)(C)C)CS1 | 7.48% (inactive) | 8.63% | 
NC(N)=NOCC[C@H](N)C(=O)O | -2.05% (inactive) | 10.2% | 
COc1ccc(OC)c(C(O)C(C)N)c1 (stereo not given) | -11.7% (inactive) | -6.5% | 
N#CCCN | 7.89% (inactive) | -4.25% | 
C[C@]12Cc3cn4c(nc3C=C1CCC1C2CC[C@@]2(C)[C@H]1CC[C@@]2(O)C#N)nc1ccccc14 (stereo not given in full) |  | -1.99% | 13 µM (active)
Clc1cc(I)cc(Cl)c1NC1=NCCN1 | -2.58% (inactive) | 9.07% | 
Cc1[nH]c2ccc(O)cc2c1CCN | 7.44% (inactive) | -7.71% | 
